Screens deposited in PubChem by National Center for Advancing Translational Sciences (NCATS).
The full list was thinned out, with hits kept by preference.
PI5P4Ka inh: inhibitors of human PI5P4K alpha. P48426. PI5P4Kalpha enzyme, ADP-Glo luminescence, 60 min; hits give low values. max response, %. actives 1.2% (n = 330,000). AID 652105; active = max response of -50% or lower; inconclusive = between -30% and -50%; inactive = -30% or higher; note: value at the top dose of about 77 µM
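Controls without substrate or without enzyme flank wells where PI5P4Kalpha converts substrate using 5 microM ATP (final). Incubation lasts 60 minutes at room temperature; ADP formed is read by ADP-Glo luminescence.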
PI4K2A block: blocks human PI4K2A kinase activity; Q9BTU6; purified PI4K2A, ADP-Glo luminescence, 1 h; hits give low values; activity change, negative = inhibition, % at 76.9 µM; actives 0.13% (n = 420,000); in the data active = activity change below about -50%; inconclusive = mostly about -30% to -49%
Target sequence (Q9BTU6 whole entry, looked up): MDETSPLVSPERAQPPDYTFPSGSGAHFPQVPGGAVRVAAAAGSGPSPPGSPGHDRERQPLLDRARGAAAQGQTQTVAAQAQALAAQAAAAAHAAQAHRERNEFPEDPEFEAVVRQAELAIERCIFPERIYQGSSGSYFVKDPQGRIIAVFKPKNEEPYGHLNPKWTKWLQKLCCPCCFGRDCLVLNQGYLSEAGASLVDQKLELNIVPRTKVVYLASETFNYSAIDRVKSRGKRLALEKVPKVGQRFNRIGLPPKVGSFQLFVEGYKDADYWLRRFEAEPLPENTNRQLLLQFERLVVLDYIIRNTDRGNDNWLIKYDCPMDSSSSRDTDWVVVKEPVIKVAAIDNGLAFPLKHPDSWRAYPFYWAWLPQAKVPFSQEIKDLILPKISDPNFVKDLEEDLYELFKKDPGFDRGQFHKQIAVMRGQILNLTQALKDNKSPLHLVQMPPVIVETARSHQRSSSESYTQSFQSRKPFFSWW
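Compounds are screened against recombinant PI4K2A using PI as substrate and ATP, the latter dispensed at 300 microM. Reactions run one hour at ambient temperature before ADP-Glo detection; full inhibition defined by wells lacking enzyme.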
Pin1 inhibitor: human Pin1 inhibition; AID 504891; Q13526; actives 0.009% (n = 390,000); Potency, µM (titrated, usually from 115 µM), most hits filed as inhibitors; Pin1 FP peptide displacement, HiFluor488, 10 min; active = well fitted inhibition curve with a large enough effect in the polarisation, with a control signal flat, not every such curve was filed as active; inconclusive = small, poorly fitted or top-dose-only effect, or effect the other way, or a change in a side signal; inactive = no such curve, though single readings can be large or run the other way; the % refers to the polarisation
Target sequence (Q13526 whole entry, looked up): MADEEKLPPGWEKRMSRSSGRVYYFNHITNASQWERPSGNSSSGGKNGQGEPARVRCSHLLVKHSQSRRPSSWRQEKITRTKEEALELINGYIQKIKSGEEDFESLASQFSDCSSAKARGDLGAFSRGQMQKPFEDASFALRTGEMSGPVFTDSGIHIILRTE
Tb PFK inh: inhibitors of T. brucei phosphofructokinase; O15648; T. brucei PFK, ADP-Glo luminescence; Potency, µM (highest dose often 57.5 µM), actives largely listed as inhibitors; actives 0.17% (n = 330,000); AID 485367; note: nearly all actives have a fitted effect of over 60% in size
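In TEA buffer at pH 8.0 with 5 mM MgCl2, enzyme (1.25 nM) converted F6P (0.5 mM) and ATP (0.1 mM) for 45 min at room temperature. ADP product was read by luciferase luminescence.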
PGK inhibitor: blocks T. brucei phosphoglycerate kinase; PGK/GAPDH coupled, Kinase-Glo luminescence, 60 min; P07378; actives 0.043% (n = 380,000); Potency, µM (series often up to 57.5 µM), hits mostly inhibitors; note: nearly all actives have a fitted effect of over 60% in size
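Recombinant glycosomal PGK reaction used 1,3-bisphosphoglycerate generated in-well by GAPDH (100nM final) in 100mM TEA pH 7.6, 5mM MgCl2, 0.01% Tween-20. After 60 minutes at room temperature, ATP was read by Kinase-Glo Plus luminescence end-point.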
Hits are given with their value; i = inactive; ? = inconclusive; nt = not tested or not shown. Unless noted, calls come from the whole dose curve; as a rule, active = well fitted curve in the direction sought with a large enough effect; inconclusive = small, poorly fitted or top-dose-only effect, or another doubt; inactive = no such curve, though single readings can be large; an effect the other way counts as inactive or inconclusive.

SMILES | PI5P4Ka inh | PI4K2A block | Pin1 inhibitor | Tb PFK inh | PGK inhibitor
Cc1ccc(CCNC(=O)Cn2nc(C)c3c(C)n(-c4ccc(C)cc4)nc3c2=O)cc1 | nt | i | i | nt | i
CC(C)C(Br)C(=O)NC(N)=O (stereo unspecified) | nt | i | nt | nt | nt
COc1cccc(NC(=O)C2CCN(c3nnc(C)c4c(C)n(-c5ccccc5)nc34)CC2)c1 | nt | i | ? | nt | i
O=c1c2ccccc2[se]n1-c1ccccc1 | -91 | i | i | 4.8µM | i
NC(=O)c1ccc(N=Cc2c(O)n(Cc3ccco3)c(=O)[nH]c2=O)cc1 | -79 | ? | ? | i | ?
N#Cc1cn(C2OC(CO)C(O)C2O)c2ncnc(N)c12 (stereo unspecified) | i | -51 | i | nt | i
Cc1ccc(C(O)(C(=O)OC(C)C)C(O)c2ccc(F)cc2)cc1 (stereo unspecified) | i | i | nt | nt | nt
Cc1cc([N+](=O)[O-])c(Cl)cc1NC(=O)C(C)C | i | i | i | ? | i
Cc1nc2c(=O)n(C)c(=O)nc-2n(C)n1 | i | -55 | ? | i | ?
O=c1[nH]c2ccccc2n1C1CCN(CCCC(c2ccc(F)cc2)c2ccc(F)cc2)CC1 | -51 | i | i | i | i
O=C1NC(c2cc3ccccc3nc2Cl)Nc2ccccc21 (stereo unspecified) | i | i | i | i | i
Nc1nc(SCCC(F)=C(F)F)n[nH]1 | i | i | i | i | i
O=C1CC[C@@]2(O)C3Cc4ccc(O)c5c4C2(CCN3CC2CC2)[C@H]1O5 (stereo partly specified) | nt | i | nt | nt | nt
CCCCNC(=O)c1c(N)n(CCCOC)c2nc3ccccc3nc12 | nt | -58 | i | i | i
CN(C)c1c([N+](=O)[O-])cc(N2C(=O)C=CC2=O)cc1[N+](=O)[O-] | -86 | i | ? | nt | i
Cc1cccc(C)c1NC(=O)CN1CCCC1=O | nt | i | nt | nt | nt
CCOc1ccc(OCC)c(NC(=O)CCn2c(=O)oc3ccccc32)c1 | i | i | ? | i | i
O=C(Cn1ncc2c3ccccc3n(Cc3ccc(F)cc3)c2c1=O)N1CCC2(CC1)OCCO2 | i | i | i | i | i
CC(=O)N1CCc2cc(S(=O)(=O)N3CCN(c4ccc(C)cc4)C(C)C3)ccc21 (stereo unspecified) | nt | i | i | nt | i
CN(C)c1ccc(/C=C2\C(=O)NC(=O)N(Cc3ccc(F)cc3)C2=O)cc1 | i | i | i | i | i
CCCOC(=O)Cc1ccc(OCC(=O)N(CC)CC)c(OC)c1 | nt | i | nt | nt | nt
CCCCOP(=O)(OCCCC)C(Nc1ccc(C(=O)OCC)cc1)c1ccncc1 (stereo unspecified) | i | i | ? | i | i
O=C1NC(=O)N(Cc2ccccc2)C(=O)/C1=C/c1cnc(-c2ccccc2)nc1 | -73 | i | ? | i | i
CC(C)c1ccc(N2C(=O)NC(=O)/C(=C/c3cnc(-c4ccccc4)nc3)C2=O)cc1 | -54 | i | ? | i | i
CCC(=O)Nc1cc(C(=O)O)ccc1S(=O)(=O)c1ccc(C)cc1 | i | i | i | i | ?
SMILES | PI5P4Ka inh | PI4K2A block | Pin1 inhibitor | Tb PFK inh | PGK inhibitor
COc1cc([C@@H]2c3cc4c(c(O)c3C[C@H]3COC(=O)[C@@H]32)OCO4)cc(OC)c1OC | nt | nt | i | nt | nt
CC(C)(C)c1ccc(O)cc1 | nt | i | nt | nt | nt
COc1cc(N2CCOCC2)ccc1C=C1C(=O)NC(=O)NC1=O | i | i | i | i | i
Nc1c(C(=O)Nc2ccc(OC(F)(F)F)cc2)sc2nc3c(cc12)N1CCC3CC1 | nt | i | i | nt | i
COc1ccc(NC(=O)CN2C(=O)CN=C(c3ccccc3)c3ccccc32)c(OC)c1 | nt | i | i | nt | i
O=C1NC(=O)C(=Cc2coc3ccc(O)cc3c2=O)C(=O)N1 | -73 | ? | i | i | i
CC(C)=CC1C(C(=O)OCN2C(=O)C3=C(CCCC3)C2=O)C1(C)C (stereo unspecified) | nt | i | nt | nt | nt
Cc1ccccc1-n1c(O)c(/C=N/NC(=O)c2ccccc2O)c(=O)[nH]c1=S | -69 | i | i | i | i
Cc1ccc(C2=NCC(=O)Nc3ccc(Br)cc32)cc1 | i | i | i | i | i
CSc1ncc(/C=C2/C(=O)NC(=O)N(C3CCCCC3)C2=O)cn1 | -57 | i | i | i | i
Cc1cc(O)c2c(c1)C(=O)c1cc(O)cc(O)c1C2=O | -58 | i | ? | nt | i
O=C(N/N=C/c1c(O)n(C2CC2)c(=S)[nH]c1=O)c1ccccc1O | -58 | i | i | i | i
C=CCN1C(=O)NC(=O)/C(=C/c2ccc(OC)c(CSc3ccccn3)c2)C1=O | -71 | ? | i | i | i
CCc1ccc(CNC(=O)C2CCN(C(=O)c3ccc(-n4c(C)cc5ccccc54)s3)CC2)cc1 | nt | i | i | nt | i
O=C1NC(=O)N(Cc2ccc(F)cc2)C(=O)/C1=C/c1cccs1 | -56 | i | ? | i | i
COC1CC2C=C(C)C=CC=CC(=O)NC(c3ccccc3)CC=CCCC(O)CC(=O)C2=C1O (stereo unspecified) | -84 | i | nt | nt | nt
CN1CCN(c2oc(-c3ccc(COc4ccccc4)o3)nc2C#N)CC1 | nt | i | i | nt | i
O=C(N/N=C/c1c(O)n(-c2ccccc2)c(=S)[nH]c1=O)c1ccccc1 | -54 | i | i | i | i
CC(C)C(C(=O)NC(C)(C)C)N1C(=O)CN=C(c2ccccc2)c2ccccc21 (stereo unspecified) | nt | i | nt | nt | nt
CCCCN1C(=O)NC(=O)/C(=C/c2cnc(SC)nc2)C1=O | -85 | i | i | i | i
CSc1ncc(/C=C2/C(=O)NC(=O)N(c3ccc(C(C)C)cc3)C2=O)cn1 | ? | i | i | i | i
CN1CC=C2C(C#N)=C(N)C(C#N)(C#N)C(c3ccncc3)C2C1 (stereo unspecified) | i | i | ? | i | i
COc1ccc2c(C(=O)c3ccc(Cl)cc3)c(C)n(CC(=O)O)c2c1 | nt | i | nt | nt | nt
C=CCN1C(=O)NC(=O)/C(=C/c2ccc(OC)c(COc3ccc(NC(C)=O)cc3)c2)C1=O | -66 | ? | i | i | i
O=C1NC(=O)N(c2ccc(Cl)cc2)C(=O)/C1=C\c1ccc(Sc2nc3ccccc3[nH]2)o1 | -87 | ? | ? | i | i
SMILES | PI5P4Ka inh | PI4K2A block | Pin1 inhibitor | Tb PFK inh | PGK inhibitor
C[C@@H]1CC2=CC(=O)CC[C@@H]2[C@H]2CC[C@@]3(C)[C@@H](CC[C@]3(C)O)[C@@H]21 | nt | i | nt | nt | nt
COCCCNC(=O)c1c(NC(=O)c2ccco2)n(Cc2ccccc2)c2nc3ccccc3nc12 | i | -57 | i | i | i
O=C1NC(=O)N(Cc2ccc(F)cc2)C(=O)/C1=C\c1ccoc1 | -93 | i | ? | i | i
CC(=O)NS(=O)(=O)c1ccc(NC(=O)c2cccn(Cc3ccc(Cl)cc3)c2=O)cc1 | nt | i | i | nt | i
O=C1NC(=S)NC(=O)C1=Cc1ccc(OCC(=O)N2CCCC2)cc1 | -54 | i | i | ? | i
O=C(OCc1cc(=O)n2nc(C3CC3)sc2n1)c1ccc(NC(=O)c2ccccc2Cl)cc1 | nt | i | ? | nt | i
CC1Oc2cc3c(-c4c(O)cc(O)c5c(O)c6c(cc45)OC(C)C(C)C6=O)c(O)cc(O)c3c(O)c2C(=O)C1C (stereo unspecified) | -109 | i | ? | i | i
